Records with an inconclusive call do not appear. A call without a number means that no potency is given here. The source made the active and inactive calls. Calls follow the shape of the dose curve; as a rule, active = well fitted curve in the direction sought with a large enough effect; inconclusive = small, poorly fitted or top-dose-only effect, or another doubt; inactive = no such curve, though single readings can be large; an effect the other way counts as inactive or inconclusive.
Tests used:
[1] = Inflammasome Signaling qHTS Counterscreen: IL-1-beta AlphaLISA counterscreen against the NCATS CANVASS Library (AID 1347381);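 also: cell-free check with purified IL-1β in medium and no THP-1 cells; series mostly up to about 57 µM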
Outline: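 Purified IL-1-beta (4 pg/well) + compound, 11-pt conc. series; acceptor beads 6 ug/mL + biotin-Ab 0.6 nM final, 1 h RT; SA-donor 24 ug/ml final, 30 min dark RT; read ex 680/em 615.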

[2] = Cytotoxicity qHTS for assessment of Hepg2 cells membrane integrity screened against the NCATS CANVASS Library (AID 1347387)
Outline: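 Cells were seeded at 2000 per well and left overnight to attach. Compounds were pin-transferred to give 0.59 nM - 46 uM in an 11-point series and incubated 5 hr at 37C. CytoTox-ONE reagent was added and, after 10 min at room temperature, fluorescence (ex 560, em 590 nm) was read.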

[3] = qHTS for Activators of p53 Stress Response Pathway screened against the NCATS CANVASS Library (AID 1347388)
Outline: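 p53RE-bla HCT-116 cells (4000/well) were pre-incubated for 5 h, then treated with compound (11 points) for 16 h at 37C. After 2 h with CCF4, the 460/530 nm ratio gave reporter activation; CellTiter-Glo measured viability.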

[4] = qHTS assay for small molecule disruptors of mitochondrial membrane potential screened against the NCATS CANVASS Library (AID 1347389); also: series mostly up to about 46 µM; nearly all actives have a fitted effect of over 60% in size
Outline: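 Mitochondrial depolarization in HepG2 cells is scored as a falling aggregate-to-monomer fluorescence ratio after 1 hr compound exposure and 30 min staining with Mito-MPS dye at 37C, each compound tested as an 11-point titration.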

[5] = Secretion counterscreen for inhibitors of the SERCaMP assay screened against the NCATS CANVASS Library (AID 1347390);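 also: light from luciferase secreted into medium read as a measure of general secretion; series mostly up to about 77 µM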
Outline: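 Counterscreen for secretory-pathway interference: after 4 h attachment, SH-SY5Y-GLuc cells were exposed 20 hours to compounds (final 0.001 - 77 uM), then coelenterazine added and GLuc luminescence recorded; Brefeldin A served as control.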

[6] = qHTS for activators of Nrf2/ARE signaling pathway screened against the NCATS CANVASS Library (AID 1347391); also: nearly all actives have a fitted effect of over 60% in size
Outline: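 Beta-lactamase reporter signal, read as 460 and 530 nm emission under 405 nm excitation after 2 h CCF4 loading, reflected ARE activation in HepG2 cells treated 16 h with an 11-point series.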

[7] = qHTS for activators of dead-cell proteases activity screened against the NCATS CANVASS Library (AID 1347392);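 also: luminescence from protease leaking out of membrane-damaged cells cleaving impermeant substrate; rising signal means more cytotoxicity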
Outline: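 HepG2, 2000 cells/well, 18 h attach; cpd 11-pt, 5 h 37C 5% CO2; CytoTox-Glo (AAF-aminoluciferin) 15 min RT; luminescence read.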

[8] = qHTS for inhibitors of ER calcium dysfunction: SERCaMP assay screened against the NCATS CANVASS Library (AID 1347393);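 also: series mostly up to about 77 µM; lower secreted reporter signal means inhibitor of ER calcium depletion; nearly all actives have a fitted effect of over 40% in size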
Outline: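 SH-SY5Y GLuc-SERCaMP, 1000 cells/well, 4 h attach; cpd 16 h, 37C/5% CO2; thapsigargin (added as 6x 600 nM) 4 h; coelenterazine; luminescence. Reduced reporter release = ER Ca stabilization.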

[9] = Vero-766 cells viability qHTS against the NCATS CANVASS Library: Counterscreen for Zika virus inhibition assay (AID 1347394); also: series mostly up to about 46 µM; nearly all actives have a fitted effect of over 60% in size
Outline: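 CellTiter Glo luminescence measured cytotoxicity after 72 h at 37C in uninfected Vero 766 cells, plated at 1000 cells/well. Compounds were applied in an 11-point series. Wells without cells defined 100% inhibition.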

[10] = qHTS for inhibitors of Wild type Zika virus screened against the NCATS CANVASS Library (AID 1347396);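 also: ATP luminescence of surviving cells so rescue from viral cell killing; series mostly up to about 46 µM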
Outline: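 Vero 766 (African green monkey) cells, 1000 per well, attached overnight, then compounds were added in an 11-point series before wild-type Zika virus infection. After 72 h at 37C, cell viability was read as CellTiter Glo luminescence.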

[11] = Viability qHTS for inhibitors of the SERCaMP assay screened against the NCATS CANVASS Library (AID 1347400); also: series mostly up to about 92 µM; nearly all actives have a fitted effect of over 70% in size
Outline: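 Seed SH-SY5Y-GLuc SERCaMP MJH297 cells at 1000 per well, incubate 4 h, add compounds across an 11-point range, incubate 48 h at 37C, then add CellTiter-Glo and read luminescence.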

[12] = Redox Reaction Profiling qHTS: Assay Interference Panel against the NCATS CANVASS Library (AID 1347401)
Outline: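 Fluorescence read-out (525 nm excitation, 598 nm emission) at time zero and after 15 min in the dark tracked resorufin formation. Mix: 5 uM resazurin, 200 uM DTT, HEPES pH 7.3 buffer with NaCl.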

[13] = qHTS to identify inhibitors of the type 1 interferon - major histocompatibility complex class I in skeletal muscle: primary screen against the NCATS Mechanism Interrogation Plate v5.0 (MIPE) Libary (AID 1347411); also: nearly all actives have a fitted effect of over 65% in size; also: potency is read from the fitted curve at half-maximal effect
Outline: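 Seed engineered human myoblasts (HLA-B HiBit) in medium without dexamethasone containing 4 ng/ml IFN-beta; after 1 hr add compound titrations (top 46 uM final). Incubate 24 hrs at 37 C, lyse 10 min with HiBiT reagent, read luminescence.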

[14] = qHTS to identify inhibitors of the type 1 interferon - major histocompatibility complex class I in skeletal muscle: primary screen against the NCATS LOPAC collection (AID 1347405);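 also: human myoblasts with HiBiT tag on endogenous HLA-B stimulated by IFN-beta; lytic HiBiT luminescence reporting HLA-B protein level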
Outline: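 First, engineered myoblasts carrying HLA-B-HiBiT were seeded in medium lacking dexamethasone with 4 ng/ml IFN-beta. After 1 hr, compounds were pinned in (top 46 uM final, 7 points). After 24 hrs at 37 C, luminescence was measured following 10 min lysis.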

[15] = qHTS to identify inhibitors of the type 1 interferon - major histocompatibility complex class I in skeletal muscle: primary screen against the NCATS Pharmaceutical Collection (AID 1347407);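 also: luminescence of HiBiT knocked into endogenous HLA-B as interferon-induced MHC class I level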
Outline: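 Compounds […] were added to CRISPR-engineered HLA-B-HiBiT C25cl48 human myoblasts with 4.0 ng/ml IFN-beta. After 24 hrs at 37 C, cells were lysed and HiBiT luminescence measured.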

[16] = qHTS for inhibitors of adenylyl cyclases using a fission yeast platform: a pilot screen against the NCATS LOPAC library (AID 1347410)
Outline: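 GFP from fbp1-GFP reporter, read by Acumen laser cytometry, indicates AC inhibition in fission yeast expressing AC9, GNAS and PDE4D2. Cells grown 18 h in the dark at 30C with compounds, final up to 57 uM.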

[17] = target: Protein phosphatase 1D (Homo sapiens) (UniProt O15297); test: RapidFire Mass Spectrometry qHTS Assay for Modulators of WT P53-Induced Phosphatase 1 (WIP1) (AID 1347424); also: series mostly up to about 63 µM
Outline: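 RapidFire MS readout of dephosphorylated VEPPL-S-QETFS product, with 1 uM isotope-labelled peptide standard. Reaction: 10 nM WIP1, 2 uM phosphopeptide substrate, 5 min, room temperature, after 1 h compound preincubation; stopped with 0.5% formic acid.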

[18] = target: Protein phosphatase 1D (Homo sapiens) (UniProt O15297); test: Rhodamine-PBP qHTS Assay for Modulators of WT P53-Induced Phosphatase 1 (WIP1) (AID 1347425)
Outline: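 WIP1 (5 nM final) was preincubated with compound for 1 hour at room temperature. It then dephosphorylated 10 uM VEPPL-pS-QETFS peptide in Tris-HCl pH 7.5 with 30 mM MgCl2. Released Pi was detected by 10 uM Rh-PBP fluorescence (ex 525/em 598 nm) read at 1-min intervals for 11 min, as delta f1 - f0.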

[19] = Validation qHTS assay for inhibitors of Activation Induced Cytidine Deaminase (AID): UDG Counterscreen signal (AID 1347427)
Outline: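 Fluorescence at 560 nm excitation, 665 nm emission reports UDG signal after 250 mM NaOH (2x) addition and 30 min. Enzymes (AID 1 uM, UDG 2 U/mL, at 4/3x) preincubated 10 min with compound, then 4 h with 4x 250 nM DJC20/DJC23 substrate at room temperature.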

[20] = target: Single-stranded DNA cytosine deaminase (Homo sapiens) (UniProt Q9GZX7); test: Validation qHTS assay for inhibitors of Activation Induced Cytidine Deaminase (AID): AID signal (AID 1347429)
Outline: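 Steps: dispense AID with UDG; pin-transfer compound up to 114 uM final; add DJC20/DJC23 substrate and hold 4 hr at room temperature; add NaOH, hold 30 min; read FRET signal (540/590 nm).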

Chain of Protein phosphatase 1D (Homo sapiens) (O15297 whole entry, looked up): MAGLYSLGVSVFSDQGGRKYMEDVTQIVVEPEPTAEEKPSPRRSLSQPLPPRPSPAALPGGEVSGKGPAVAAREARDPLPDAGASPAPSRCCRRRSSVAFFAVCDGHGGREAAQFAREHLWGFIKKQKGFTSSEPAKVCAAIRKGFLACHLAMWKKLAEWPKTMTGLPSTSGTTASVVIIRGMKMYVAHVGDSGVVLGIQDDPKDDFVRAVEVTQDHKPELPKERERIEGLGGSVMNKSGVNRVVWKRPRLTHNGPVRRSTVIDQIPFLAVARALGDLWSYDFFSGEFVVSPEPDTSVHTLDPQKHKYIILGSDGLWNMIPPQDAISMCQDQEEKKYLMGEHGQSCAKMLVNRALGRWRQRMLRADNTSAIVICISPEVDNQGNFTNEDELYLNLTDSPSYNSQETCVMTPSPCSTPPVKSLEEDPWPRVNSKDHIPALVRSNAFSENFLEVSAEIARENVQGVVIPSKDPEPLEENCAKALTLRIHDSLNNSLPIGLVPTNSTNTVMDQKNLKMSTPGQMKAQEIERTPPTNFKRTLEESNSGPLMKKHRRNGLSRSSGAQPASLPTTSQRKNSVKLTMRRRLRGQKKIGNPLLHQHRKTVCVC
Chain of Single-stranded DNA cytosine deaminase (Homo sapiens) (Q9GZX7 whole entry, looked up): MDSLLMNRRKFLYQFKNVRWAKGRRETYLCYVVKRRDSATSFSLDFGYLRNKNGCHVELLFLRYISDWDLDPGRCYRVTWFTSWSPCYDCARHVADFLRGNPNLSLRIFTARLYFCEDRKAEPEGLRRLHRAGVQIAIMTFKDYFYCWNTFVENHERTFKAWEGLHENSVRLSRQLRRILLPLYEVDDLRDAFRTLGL

C/C=C/C=C/C(CC(=O)O)Nc1ccc(C=O)cc1 (stereo unspecified)
outcome [1]: inactive | outcome [2]: inactive | outcome [3]: inactive | outcome [4]: inactive | outcome [5]: inactive | outcome [6]: inactive | outcome [7]: inactive | outcome [8]: inactive | outcome [9]: inactive | outcome [10]: inactive | outcome [11]: inactive | outcome [12]: inactive

CCN(c1cc(C#CCN2CCOCC2)cc(C(=O)NCc2c(C)cc(C)[nH]c2=O)c1C)C1CCC(N(C)CCOC)CC1 (stereo unspecified)
Potency [13]: inactive

COc1cc2c(cc1O)CCN[C@]21CS[C@@H]2c3c(OC(C)=O)c(C)c4c(c3[C@H](COC1=O)N1[C@@H]2[C@H]2c3c(cc(C)c(OC)c3O)C[C@@H]([C@@H]1O)N2C)OCO4
Potency [13]: 0.0848 µM (active)

CN1Cc2c(N)cccc2C(c2ccccc2)C1 (stereo unspecified)
outcome [14]: inactive | outcome [15]: inactive | outcome [16]: inactive | outcome [17]: inactive | outcome [18]: inactive | outcome [19]: inactive | outcome [20]: inactive

N#Cc1ccnc(N2C(=O)CC[C@H]2C(=O)N(c2cncc(F)c2)[C@H](C(=O)NC2CC(F)(F)C2)c2ccccc2Cl)c1
Potency [13]: inactive

O=C(O)c1cnn(-c2nc3cc(OC(F)(F)F)c(Cl)cc3[nH]2)c1
Potency [13]: inactive

CNc1nc(Nc2cnn([C@H]3CCN(C4COC4)C[C@@H]3F)c2Cl)ncc1C(F)(F)F
Potency [13]: inactive

CN(NC(=O)CC(=O)NN(C)C(=S)c1ccccc1)C(=S)c1ccccc1
Potency [13]: inactive

COc1cc2c(Nc3ccc(Cl)c(Cl)c3F)ncnc2cc1OCC1C[C@@H]2CN(C)C[C@@H]2C1 (stereo partly specified)
Potency [13]: 20.8 µM (active)

OC[C@H]1O[C@@H](n2cnc3c2NC=NC[C@H]3O)C[C@@H]1O
Potency [13]: inactive

CCOc1cc2ncc(C#N)c(Nc3ccc(OCc4ccccn4)c(Cl)c3)c2cc1NC(=O)/C=C/CN(C)C
Potency [13]: 4.66 µM (active)

O=C(NCC(=O)N1CC[C@H](NC2CCC(O)(c3ccc(-c4ncccn4)cn3)CC2)C1)c1cccc(C(F)(F)F)c1 (stereo partly specified)
Potency [13]: inactive

CCS(=O)(=O)N1CCC([C@@H](C)n2c(C)c(C(=O)NCc3c(OC)cc(C)[nH]c3=O)c3ccccc32)CC1
Potency [13]: inactive

O=C(c1ccc(NS(=O)(=O)c2cccc3cccnc23)cc1)N1CCN(CC2CC2)CC1
Potency [13]: inactive

CON(C)C(=O)N1N=C(c2cc(F)ccc2F)S[C@@]1(CCCN)c1ccccc1
Potency [13]: inactive

CN(C)C/C=C/C(=O)Nc1ccc(C(=O)Nc2cccc(Nc3ncc(Cl)c(-c4c[nH]c5ccccc45)n3)c2)cc1
Potency [13]: 0.294 µM (active)

COc1ncc(-c2ccc3c(Nc4cc(Oc5cc(F)cc(F)c5)cc(C(=O)O)c4)c(S(=O)(=O)NC4CC4)cnc3c2)c(OC)n1
Potency [13]: inactive

CNC(=O)c1ccc(Nc2ncc(C(F)(F)F)c(NCc3nccnc3N(C)S(C)(=O)=O)n2)cc1
Potency [13]: 5.23 µM (active)

CN1C(=O)N[C@@H](Cc2c[nH]c3c(Cl)cccc23)C1=O
Potency [13]: inactive

Reference: PubChem BioAssay (NCATS)
